Data from PubChem BioAssay (NCATS).
Inconclusive results are not listed. A number with no mark means an inactive call. Active and inactive are the calls of the source. The call rests on the fitted dose curve; in most records, active means well fitted cell-killing curve with a large enough effect; inconclusive means small, poorly fitted or top-dose-only effect; inactive means flat fitted curve, though single readings scatter. Numbered stars: 1 amine (or outer) side, 2 acyl side, 3 side chain; on linkers, the order of the positions; unused ones are H or OH. Bridge positions count the residues as written; N and C are the ends. Square brackets hold non-standard residues; d marks the D form. Peptide text beside a SMILES is read from it. I, II: the chains in the order shown. Actinocin(9to1) = Cc1c2oc3c(C)ccc(C(=O)[*:1])c3nc-2c(C(=O)[*:2])c(N)c1=O; NMeV = CN[CH](C(=O)O)C(C)C; Sar = CNCC(=O)O
Potency means the concentration at half of the fitted maximal effect.

Assay: Quantitative highthroughput screen to assess conditional lethalithy of P12 Ichikawa cells grown in RPMI1640 with untreated serum (RPMI+s) (AID 1963881); further: nearly all actives have a fitted effect of over 35% in size
Conditions: ATP luminescence, 48 h; Potency: viability; series mostly up to 45.8 µM; viability: at the top concentration
Source text: Assay Provider: Jason Cantor Ph.D.
Department of Biochemistry
University of Wisconsin-Madison, Madison, WI, USA
Chemical screening studies have identified drug sensitivities across hundreds of cancer cell lines but most putative therapeutics fail to translate. Discovery and development of drug candidates in models that more accurately reflect nutrient levels in human blood is a major challenge. Here we performed high-throughput screens in conventional versus Human Plasma-Like Medium (HPLM) to identify compounds that were "missed" when screening using the artificial culture condition. Sets of conditional anticancer compounds spanned phases of clinical development and included non-oncology drugs were assessed. […] We also traced conditional phenotypes for several chemotherapeutics to availability of HPLM-specific metabolites and confirmed others for compounds whose reported targets are encoded by nonessential genes. Our findings establish generalizable strategies for exploiting conditional lethality in HPLM to reveal therapeutic candidates and mechanisms of action in cancer cells.
Described herein are the results of each viability screens against three cell lines: NOMO1 (an acute myeloid leukemia cell line); P12-Ichikawa (a T-cell acute lymphoblastic leukemia); and SEM (a B-cell ALL). Each assay was screened using 3 different cell culture media: homemade human plasma-Like medium with 10% dialyzed fetal bovine serum (HPLM+ds); RPMI1640 with 10% untreated FBS and 5mM glucose (RPMI+s); and RPMI1640 with 10% dialyzed fetal bovine serum and 5 mM glucose (RPMI+ds).
PROTOCOL TABLE (as described by Inglese J, Shamu CE and Guy RK. 2007)
SEQUENCE No. (e.g., 1, 2, 3, etc.); […] (e.g., Cells, Incubation, Reagent, etc.); VALUE and DESCRIPTION.
1; Cells; 5 uL; white, solid bottom 1536-well Greiner assay plate.
2; Compounds; 23 nL; Kalypsis pin tool (Wako USA) equipped with a 1536-well pin head to transfer to the assay plates.
3; Incubation; 48 hours; 37C incubation.
4; Reagent; 3 uL; CellTiter Glo (Promega).
5; Incubation; 5 min, room temperature
6; Detection; Luminescence, Viewlux PerkinElmer.
NOTES (numbers refer to Sequence numbers above)
1. Briefly, 5 ul of cell reagent was dispensed using a Multidrop Combi Dispenser. The NOMO1 and SEM cells were plated at 500 cells/well and the P12-Ichikawa line at 1000 cells/well.
2. After seeding the cells, 23 nL of MIPE 4.1 library compounds (in DMSO) were added to each plate using a Kalypsys 1536 Pintool dispenser. Bortezomib at final concentration of […] and DMSO were added to each plate as positive and negative controls respectively. For each screen, MIPE 4.1 compounds were added over an eleven-point concentration range […] in 3-fold dilutions.
3. Each plate was covered with a stainless steel gasketed lid to prevent evaporation and incubated for 48 hour at 37C, 95% relative humidity, and 5% CO2.
4-5. Three microliter CellTilter-GloTM luminescent substrate mix (Promega) reagent was added to the assay plate and incubated at room temperature for 5 min.
6. The luminescence signal was measured using a ViewLux (PerkinElmer) multiplate reader with a 2 second exposure time per plate. Data for each compound were normalized as percent viability such that measurements for DMSO and the empty well controls in each plate were defined as 100% and 0%, respectively.
In the case of `O=C(CCCCCCC(=O)Nc1ccccc1)NO`, the Potency is reported as 3.32 µM (active).
In the case of `Nc1nnc(-c2cccc(Cl)c2Cl)c(N)n1`, the “viability” value is reported as 90.8%.
In the case of `N=C1SC(=Cc2ccc(-c3ccc4c(c3)C(=O)NC4=O)o2)C(=O)N1c1ccc(Br)cc1`, the “viability” value is reported as 91.9%.
With `COc1cccc(N(C)C(=S)Oc2ccc3c(c2)CCCC3)n1` the “viability” value was 89.6%.
For `CC(C)=CCCC(C)=CCCC(C)=CCCC(C)=CCCC(C)=CCCC(C)=CCCC(C)=CCCC(C)=CCCC(C)=CCO`, the “viability” value was 103%.
With `c1cc(OCCN2CCCCC2)cc(-c2n[nH]c3ccc(-c4ncn[nH]4)cc23)c1` the “viability” value was 93.2%.
With `Cc1[nH]c(C=C2C(=O)Nc3ccc(S(=O)(=O)Cc4c(Cl)cccc4Cl)cc32)c(C)c1C(=O)N1CCC[C@H]1CN1CCCC1` the “viability” value was 91.4%.
With `Cc1nnc(C(=O)NC(C)(C)c2nc(C(=O)NCc3ccc(F)cc3)c(O)c(=O)n2C)o1` the “viability” value was 99.8%.
In the case of `c1ccc(CNc2nc(N3CCOc4ccccc43)nc3c2CCCC3)cc1`, the “viability” value is reported as 89.7%.
In the case of `CC1CNc2c(cccc2S(=O)(=O)N[C@@H](CCCN=C(N)N)C(=O)N2CC[C@@H](C)C[C@@H]2C(=O)O)C1` (stereo not given in full), the “viability” value is reported as 86.3%.
In the case of `Cc1[nH]c(C=C2C(=O)Nc3ccccc32)c(C)c1CCC(=O)O`, the Potency is reported as 13.2 µM (active).
For `C[C@]12CC[C@@H]3c4ccc(O)cc4CC[C@H]3[C@H]1C[C@@H](O)[C@H]2O`, the “viability” value was 94.8%.
With `COc1ncnc(NS(=O)(=O)c2ccc(N)cc2)c1OC` the Potency was 1.66 µM (active).
For `CC1(O)CC(c2nc(-c3ccc4ccc(-c5ccccc5)nc4c3)c3c(N)nccn23)C1` (stereo not given), the Potency was 4.69 µM (active).
For `CC=CC(=O)N(CC)c1ccccc1C`, the “viability” value was 86.1%.
In the case of `Nc1ccccc1NC(=O)c1ccc(CNC(=O)OCc2cccnc2)cc1`, the Potency is reported as 2.64 µM (active).
For `COc1cc(Nc2ncc(F)c(Nc3ccc4c(n3)N(COP(=O)(O)O)C(=O)C(C)(C)O4)n2)cc(OC)c1OC`, the “viability” value was 92.3%.
For `C[C@H](CCC(=O)O)[C@H]1CC[C@H]2[C@H]3[C@@H](CC[C@]12C)[C@@]1(C)CC[C@@H](O)C[C@H]1C[C@@H]3O`, the “viability” value was 102%.
With `Cc1ccccc1C(OCCN(C)C)c1ccccc1` (stereo not given) the “viability” value was 94.2%.
With `Cc1c2oc3c(C)ccc(C(=O)NC4C(=O)NC(C(C)C)C(=O)N5CCCC5C(=O)N(C)CC(=O)N(C)C(C(C)C)C(=O)OC4C)c3nc-2c(C(=O)NC2C(=O)NC(C(C)C)C(=O)N3CCCC3C(=O)N(C)CC(=O)N(C)C(C(C)C)C(=O)OC2C)c(N)c1=O` (stereo not given) (I: TVP[Sar][NMeV] / II: TVP[Sar][NMeV]; ester I:1-I:C, II:1-II:C; linker I:N-II:N via Actinocin(9to1); configuration not given here) the “viability” value was 1.02%.
For `CCN(CC)CCOc1ccc(Cc2ccccc2)cc1`, the “viability” value was 87.9%.
In the case of `CCCc1cc(C(N)=S)ccn1`, the “viability” value is reported as 102%.
For `CC(NCc1ccc2c(c1)nc(NC(=O)c1ccc(-c3cn[nH]c3)s1)n2CC(C)(C)O)C(C)(C)C` (stereo not given), the Potency was 2.64 µM (active).
In the case of `O=[N+]([O-])c1cn2c(n1)OC[C@@H](OCc1ccc(OC(F)(F)F)cc1)C2`, the “viability” value is reported as 104%.
For `COC(=O)C1=C(C)NC(C)=C(C(=O)OCCCN2CCC(c3ccccc3)(c3ccccc3)CC2)C1c1cccc([N+](=O)[O-])c1` (stereo not given), the “viability” value was 101%.
With `CC(C)(N)c1ccc(-c2nc3ccccc3nc2-c2ccccc2)cc1` the Potency was 0.0935 µM (active).
With `OC[C@H]1O[C@@H](Oc2ccc(O)cc2)[C@H](O)[C@@H](O)[C@H]1O` the “viability” value was 102%.
In the case of `CCC(=C(c1ccccc1)c1ccc(OCCN(C)C)cc1)c1ccccc1`, the “viability” value is reported as 78.4%.
With `CCN(c1ccccc1)c1cc(NC)[n+](C)c(C)n1` the “viability” value was 98.8%.
For `C[N+](C)(C)CC(=O)O`, the “viability” value was 101%.
In the case of `O=C1c2c(O)ccc(O)c2C(=O)c2c(NCCNCCO)ccc(NCCNCCO)c21`, the Potency is reported as 0.264 µM (active).
With `C[C@@H](c1ncncc1F)[C@](O)(Cn1cncn1)c1ccc(F)cc1F` the “viability” value was 89.7%.
With `Cc1oncc1C(=O)Nc1ccc(C(F)(F)F)cc1` the “viability” value was 91.1%.
In the case of `O=C1NC(O)CCN1[C@@H]1O[C@H](CO)[C@H](O)[C@H]1O` (stereo not given in full), the “viability” value is reported as 101%.
With `COC(=O)N1CC2(CC2)C[C@H](C(=O)NO)[C@H]1C(=O)N1CCN(c2ccccc2)CC1` the Potency was 2.34 µM (active).
With `COc1cc2c(cc1OC)C1CC(=O)C(CC(C)C)CN1CC2` (stereo not given) the “viability” value was 99.3%.
For `CC(C)Nc1cc(C(F)(F)F)cc2nc(NC(=O)c3cccnc3)nn12`, the Potency was 2.35 µM (active).
In the case of `CCCCCCCc1ccc(CCc2cccc(O)c2C(=O)O)cc1`, the “viability” value is reported as 91.4%.
With `COc1ccc2c(c1)CC[C@@H](CN(C)CC(=O)O)[C@H]2c1ccccc1` the Potency was 2.64 µM (active).
For `O=C(OCC#CCSc1nnc(-c2cccc3ccccc23)o1)c1cc2ccccc2s1`, the “viability” value was 98%.
